# Bioassay records from PubChem.
# IDE act = human IDE activators in live cells, primary screen, fluorescence polarization, HEK cells, FAbeta-B substrate. Insulin-degrading enzyme (Homo sapiens), P14735. FAbeta-B cleavage; 0% vehicle, 100% cell-free pure enzyme wells. activation, % at 5.96 µM. 340,000 compounds, 0.073% hits. AID 493087, 2011;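 active = activation above the mean of all tested compounds plus 3 SD, set per screening campaign, cut at about 17% in these data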
# IDE inh = human IDE inhibitors in live cells, primary screen, fluorescence polarization, HEK cells, FAbetaB substrate; AID 434962, 2010; inhibition, % at 5.59 µM; 320,000 compounds, 0.41% hits; FAbetaB cleavage; Insulin-degrading enzyme (Homo sapiens), P14735;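 active = percent inhibition above the average of all tested compounds plus 3 SD, set per screening campaign, cut at about 16% in these data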;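 note: IDE supplied by intact live HEK cells; FP after avidin binding of uncleaved biotin substrate so inhibition keeps polarization high; 0% = DMSO wells and 100% = 60 µM reference IDE inhibitor Ii1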
# CHT block = inhibitors of human choline transporter CHT; High affinity choline transporter 1 (Homo sapiens), Q9GZV3; CHT-expressing cells, membrane potential dye, choline response; active compounds read low; B-score at 10 µM; 310,000 compounds, 0.86% hits; AID 488975, 2010;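 active = B-score over 3 SD under the library average, and starting fluorescence ratio not unusually high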;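 note: choline stimulus applied at its EC90 after an EC20 pre-addition; B-score computed on integrated fluorescence ratio after choline addition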
# TMEM16A inh = TMEM16A chloride channel inhibitors, primary screen, cell-based, HTS; Anoctamin-1 (Mus musculus), Q8BHY3; HEK293 TMEM16A/YFP iodide influx fluorescence, ionomycin; 310,000 compounds, 1.2% hits; normalized B-score (activity score, 25-100; higher = stronger inhibition) at 10 µM;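 active = ratio plate-corrected score three or more library SD toward inhibition, starting fluorescence score within five deviations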;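 note: score derived from kinetic fluorescence span divided by baseline fluorescence per well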
# ANO1 activ = TMEM16A chloride channel activators or potentiators, primary screen, cell-based, HTS | Anoctamin-1 (Mus musculus), Q8BHY3 | HEK293 TMEM16A/YFP-H148Q/I152L, iodide quench fluorescence; active compounds read low | B-score at 10 µM | 340,000 compounds, 0.3% hits | AID 623877, 2012;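 active = fluorescence-ratio B-score plate-corrected deviation score at least 3 library SD below zero, with starting fluorescence score within 5 deviations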;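 note: channel opened by trigger with iodide after compound preincubation; score built on the fluorescence ratio of max minus min over baseline; more negative score means more quench and so TMEM16A activation or potentiation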
# CHT PAM = CHT positive allosteric modulators, primary screen, cell-based, membrane potential dye, choline EC20. CHT-expressing cells; active compounds read high; LV-AA mutant CHT in HEK293 cells. High affinity choline transporter 1 (Homo sapiens), Q9GZV3. B-score at 10 µM. 310,000 compounds, 0.49% hits;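 active = initial fluorescence not abnormally high and integrated response B-score, plate-corrected, over 3 SD above library mean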
# CHT block conf = CHT inhibitors, confirmation, cell-based, membrane potential dye, duplicate | shares compounds with CHT block | CHT activity remaining % of control (active compounds read low), % at 10 µM | CHT-expressing cells, choline membrane potential dye; LV-to-AA substituted CHT, HEK293 cells | AID 493221, 2011 | 2,400 compounds, 70% hits;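 active = choline transporter activity left, mean of duplicates at 10 µM, below buffer-only control mean minus 3 SD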;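 note: depolarization triggered by choline at its EC90 following an EC20 pre-addition; 0% = hemicholinium-3 full block and 100% = buffer-only control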
# HEK293 CHT ctr = membrane potential effects in parental HEK293, counter-screen for CHT inhibitor project, cell-based, membrane potential dye; membrane potential ratio readout (active if shifted either direction beyond buffer ±3SD; no single direction) at 10 µM; shares compounds with CHT block; choline response; active = decrease or increase beyond buffer ±3SD; 2,400 compounds, 4% hits; AID 493222, 2011;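 note: parental cells lack the transporter so any hit is non-specific; ratio is peak minus trough fluorescence over baseline after EC90 choline challenge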
# Starred values were filed as active, the others as inactive; i = inactive; · = not tested or not shown. Hits are enriched below; roughly 2.7% of the tested compounds scored in any of these assays.
SMILES,IDE act,IDE inh,CHT block,TMEM16A inh,ANO1 activ,CHT PAM,CHT block conf,HEK293 CHT ctr
COc1ccc(C(=O)c2ccc(N(C)C)cc2)c(OC)c1,-1,-1,i,i,i,i,·,·
O=[N+]([O-])/C=C/c1cn(Cc2ccccc2)c2ccccc12,-1,4,i,i,i,i,·,·
CC(C)n1c(=S)[nH]c2cc(Cl)ccc21,-8,-2,-6.9*,i,i,i,52%*,i
COc1ccc(N(CC(=O)Nc2ccc(Cl)cc2)S(=O)(=O)c2c(C)n[nH]c2C)cc1,2,6,i,i,i,i,·,·
C/C(=N\N=C(N)N)c1ccc(Cl)c(Cl)c1,0,4,-11*,i,i,i,19%*,i
O=C(O)c1ccccc1NSc1ccccc1[N+](=O)[O-],6,-2,-5.4*,i,i,i,62%*,i
CCCCNS(=O)(=O)c1ccc2nc(SCC(N)=O)[nH]c2c1,2,3,i,i,i,i,·,·
CCOC(=O)c1oc2nc(C(C)C)c3c(c2c1N)CCC3,1,2,-5.2*,i,i,i,40%*,i
CCN1/C(=C/c2ccc3ccccc3[n+]2CCCS(=O)(=O)[O-])C=Cc2cc(C)ccc21,-1,·,i,i,i,i,·,·
COC(=O)CN1C(=O)S/C(=C/c2ccc(N3CCCCC3)o2)C1=O,-142,3,-5.1*,i,i,i,i,i
CC(C)OC(=O)c1c(NC(=O)C2CC=CCC2C(=O)O)sc2c1CCCCC2 (configuration not stated),2,0,-5.2*,i,i,i,i,i
CC(=O)OC1CC2(C)C(=O)CCC2C2CCc3cc(O)ccc3C12 (configuration not stated),2,1,-8.1*,i,i,i,28%*,i
CC(=O)N(c1ccccc1)c1nc(/C=C/C(=O)Nc2c(C)cc(C)cc2C)cs1,-4,2,-5.3*,i,i,i,i,i
Cn1cccc1C1CCCN1CC(=O)Nc1ccc(C(N)=O)cc1 (configuration not stated),3,5,·,·,i,·,·,·
CCCCCc1ccc(OCCOCCn2c[n+](C)c3ccccc32)c(CCCCC)c1,15,·,·,·,i,·,·,·
C/C=C(\C)CN1CCC(Oc2cccc(C(=O)NCc3ccccn3)c2)CC1,4,0,-9.1*,i,i,i,21%*,i
CCOc1ccc(NC(=O)CC(Cc2cc(C)cc(C)c2)C(=O)O)cc1 (configuration not stated),4,·,i,i,i,i,·,·
CC(=O)N1c2ccc(S(=O)(=O)NCCC(=O)Nc3ccc(F)cc3C)cc2CC1C (configuration not stated),-4,2,i,i,i,i,·,·
